Reference: PubChem BioAssay AID1159580 (chemical genetic matrix, 2015)
Several values for one entry are separate records, joined by “and”; a condition that tells them apart may be missing. Equal values may be shown once. The campaign covered roughly 5,500 compounds. About 2,000 (36%) were called active. Inconclusive results (about 18%) are left out. Rule as the data show it: active = normalized growth mostly below about 0.91 (no sharp cut-off); inconclusive = no clear call, values can overlap the other calls; inactive = mostly above about 0.92. The list shows a part of the results.

Assay: chemical genetic growth profiling, strain panel (AID 1159580);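 also: tested at 20 µM; growth read once vehicle control cultures reached saturation at 30 °C; 1 = growth at the plate median or of vehicle wells; lower values mean less growth of the strain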
Settings: S. cerevisiae deletion strains, growth OD

Measured: normalized growth

CC(=O)O[C@H]1C[C@@H](OC(C)=O)C(C)(C)C2C[C@@H](OC(C)=O)[C@]3(C)C(CC[C@@]4(C)[C@H](c5ccoc5)OC(=O)[C@H]5O[C@]543)[C@]21C (some centres not stated)
inactive: locus YAL021C, strain ccr4, stronger effect = lower value 0.993 | locus YAL026C, strain drs2, stronger effect = lower value 0.984 | locus YAL030W, strain snc1, stronger effect = lower value 0.993 | locus YBL061C, strain skt5, stronger effect = lower value 0.993 | locus YBR009C, strain hhf1, stronger effect = lower value 1.02 | locus YBR021W, strain FUR4, stronger effect = lower value 0.969 | locus YBR023C, strain chs3, stronger effect = lower value 0.996 | locus YBR171W, strain sec66, stronger effect = lower value 0.991 | locus YBR229C, strain ROT2, stronger effect = lower value 0.992 | locus YBR231C, strain swc5, stronger effect = lower value 1.01 | locus YBR279W, strain paf1, stronger effect = lower value 1 | locus YCL011C, strain gbp2, stronger effect = lower value 1 | locus YCL016C, strain dcc1, stronger effect = lower value 0.992 | locus YCL029C, strain bik1, stronger effect = lower value 1.01 | locus YCL061C, strain MRC1, stronger effect = lower value 1 | locus YCL069W, strain vba3, stronger effect = lower value 0.999 | locus YCR088W, strain abp1, stronger effect = lower value 1 | locus YDL005C, strain med2, stronger effect = lower value 0.993 | locus YDL035C, strain GPR1, stronger effect = lower value 1.02 | locus YDL040C, strain nat1, stronger effect = lower value 0.999 | locus YDL074C, strain BRE1, stronger effect = lower value 1.01 | locus YDL101C, strain DUN1, stronger effect = lower value 0.991 | locus YDL134C, strain PPH21, stronger effect = lower value 0.994 | locus YDL185W, strain tfp1, stronger effect = lower value 1 | locus YDL192W, strain arf1, stronger effect = lower value 1.01 | locus YDR001C, strain nth1, stronger effect = lower value 0.976 | locus YDR069C, strain doa4, stronger effect = lower value 0.975 | locus YDR101C, strain arx1, stronger effect = lower value 1.02 | locus YDR137W, strain rgp1, stronger effect = lower value 0.963 | locus YDR159W, strain sac3, stronger effect = lower value 0.96 | locus YDR162C, strain NBP2, stronger effect = lower value 1.02 | locus YDR195W, strain ref2 0.954 | locus YDR297W, strain sur2, stronger effect = lower value 0.998 | locus YDR318W, strain mcm21, stronger effect = lower value 1.01 | locus YDR334W, strain swr1, stronger effect = lower value 0.971 | locus YDR335W, strain msn5, stronger effect = lower value 0.993 | locus YDR388W, stronger effect = lower value 0.999 | locus YDR392W, strain spt3, stronger effect = lower value 0.989 | locus YDR502C, strain sam2, stronger effect = lower value 0.998 | locus YEL003W, strain gim4, stronger effect = lower value 0.988 | locus YEL037C, strain rad23, stronger effect = lower value 0.994 | locus YEL061C, strain CIN8 (second series), stronger effect = lower value 0.991 | locus YEL061C, strain CIN8, stronger effect = lower value 1.02 | locus YER015W, strain faa2, stronger effect = lower value 1 | locus YER016W, strain bim1, stronger effect = lower value 0.993 | locus YER110C, stronger effect = lower value 1 | locus YER111C, strain swi4, stronger effect = lower value 0.988 | locus YER155C, strain BEM2 (second series), stronger effect = lower value 0.996 | locus YER155C, strain BEM2, stronger effect = lower value 1 | locus YER167W, strain BCK2, stronger effect = lower value 0.998 | locus YFR010W, strain ubp6, stronger effect = lower value 0.973 | locus YGL078C, strain dbp3, stronger effect = lower value 0.997 | locus YGL086W, strain mad1, stronger effect = lower value 1.02 | locus YGL167C, strain pmr1, stronger effect = lower value 0.987 | locus YGL173C, strain kem1, stronger effect = lower value 0.999 | locus YGL227W, strain vid30, stronger effect = lower value 1.01 | locus YGL240W, strain doc1, stronger effect = lower value 0.999 | locus YGL248W, strain PDE1, stronger effect = lower value 0.99 | locus YGL253W, strain hxk2, stronger effect = lower value 0.995 | locus YGR078C, strain PAC10, stronger effect = lower value 0.991 | locus YGR135W, strain pre9, stronger effect = lower value 0.979 | locus YGR252W, strain gcn5, stronger effect = lower value 0.966 | locus YHR013C, strain ard1, stronger effect = lower value 0.987 | locus YHR027C, strain rpn1, stronger effect = lower value 0.968 | locus YHR030C, strain SLT2, stronger effect = lower value 0.978 | locus YHR079C, strain IRE1 (second series), stronger effect = lower value 0.989 | locus YHR079C, strain IRE1, stronger effect = lower value 0.984 | locus YHR094C, strain hxt1, stronger effect = lower value 1.01 | locus YHR129C, strain ARP1, stronger effect = lower value 1.02 | locus YHR142W, strain chs7, stronger effect = lower value 1 | locus YHR200W, strain rpn10, stronger effect = lower value 0.995 | locus YIL066C, strain RNR3, stronger effect = lower value 1.01 | locus YIL073C, strain SPO22, stronger effect = lower value 0.989 | locus YIL125W, strain kgd1, stronger effect = lower value 0.996 | locus YIR030C, strain dcg1, stronger effect = lower value 1 | locus YJL092W, strain hpr5, stronger effect = lower value 1.01 | locus YJL095W, strain BCK1 (second series), stronger effect = lower value 0.995 | locus YJL095W, strain BCK1, stronger effect = lower value 1.02 and 0.984 | locus YJL115W, strain asf1, stronger effect = lower value 0.974 | locus YJL129C, strain trk1, stronger effect = lower value 0.979 | locus YJL134W, strain LCB3, stronger effect = lower value 1.02 | locus YJL154C, strain vps35, stronger effect = lower value 0.98 | locus YJL164C, strain tpk1, stronger effect = lower value 0.997 | locus YJL166W, strain qcr8, stronger effect = lower value 1.03 | locus YJL168C, strain set2, stronger effect = lower value 0.999 | locus YJL187C, strain SWE1 (second series), stronger effect = lower value 0.989 | locus YJL187C, strain SWE1, stronger effect = lower value 0.999 | locus YJR043C, strain POL32, stronger effect = lower value 1.02 | locus YJR066W, strain TOR1, stronger effect = lower value 0.932 | locus YKL009W, strain mrt4, stronger effect = lower value 1 | locus YKL068W, stronger effect = lower value 1.01 | locus YKL160W, strain elf1, stronger effect = lower value 1 | locus YKL190W, strain CNB1, stronger effect = lower value 1.01 | locus YKR001C, strain vps1, stronger effect = lower value 1 | locus YKR026C, strain gcn3, stronger effect = lower value 0.995 | locus YKR091W, strain srl3, stronger effect = lower value 0.989 | locus YLL001W, strain dnm1, stronger effect = lower value 0.988 | locus YLL026W, stronger effect = lower value 0.997 | locus YLL041C, strain sdh2, stronger effect = lower value 0.987 | locus YLR027C, strain aat2, stronger effect = lower value 1.01 | locus YLR039C, strain RIC1, stronger effect = lower value 0.981 | locus YLR058C, strain SHM2, stronger effect = lower value 1.01 | locus YLR102C, strain apc9, stronger effect = lower value 0.999 | locus YLR113W, strain HOG1, stronger effect = lower value 1.03 | locus YLR221C, strain rsa3, stronger effect = lower value 0.995 | locus YLR258W, strain gsy2, stronger effect = lower value 0.998 | locus YLR262C, strain YPT6 (second series), stronger effect = lower value 0.969 | locus YLR262C, strain YPT6, stronger effect = lower value 0.974 | locus YLR268W, strain sec22, stronger effect = lower value 1 | locus YLR320W, strain mms22, stronger effect = lower value 1.02 | locus YLR330W, strain CHS5, stronger effect = lower value 1.01 | locus YLR342W, strain FKS1, stronger effect = lower value 1 | locus YLR357W, strain rsc2, stronger effect = lower value 0.997 | locus YLR370C, strain arc18, stronger effect = lower value 0.995 | locus YLR371W, strain rom2, stronger effect = lower value 1 | locus YLR384C, strain iki3, stronger effect = lower value 1.01 | locus YLR418C, strain cdc73, stronger effect = lower value 0.996 | locus YML016C, strain PPZ1, stronger effect = lower value 1.01 | locus YML032C, strain rad52, stronger effect = lower value 1 | locus YML120C, strain ndi1, stronger effect = lower value 0.995 | locus YML124C, strain tub3, stronger effect = lower value 1 | locus YMR058W, strain fet3, stronger effect = lower value 0.985 | locus YMR078C, strain ctf18, stronger effect = lower value 0.989 | locus YMR125W, strain sto1, stronger effect = lower value 0.983 | locus YMR129W, stronger effect = lower value 0.994 | locus YMR205C, strain PFK2, stronger effect = lower value 0.988 | locus YMR223W, strain ubp8, stronger effect = lower value 0.996 | locus YMR231W, strain pep5, stronger effect = lower value 0.981 | locus YMR307W, strain GAS1, stronger effect = lower value 0.895 | locus YNL067W, strain RPL9B, stronger effect = lower value 1.01 | locus YNL071W, strain lat1, stronger effect = lower value 0.992 | locus YNL128W, strain TEP1, stronger effect = lower value 1.02 | locus YNL153C, strain GIM3, stronger effect = lower value 1.02 | locus YNL183C, strain NPR1, stronger effect = lower value 0.93 | locus YNL209W, strain ssb2, stronger effect = lower value 0.995 | locus YNL233W, strain BNI4, stronger effect = lower value 0.974 | locus YNL248C, strain rpa49, stronger effect = lower value 0.971 | locus YNL250W, strain rad50, stronger effect = lower value 0.98 | locus YNL271C, strain bni1, stronger effect = lower value 1 | locus YNL298W, strain CLA4, stronger effect = lower value 1.01 | locus YNL307C, strain MCK1, stronger effect = lower value 0.986 | locus YNL322C, strain KRE1 (second series), stronger effect = lower value 0.999 | locus YNR049C, strain mso1, stronger effect = lower value 0.991 | locus YNR052C, strain pop2, stronger effect = lower value 0.996 | locus YOL012C, strain htz1 1 | locus YOL147C, strain pex11, stronger effect = lower value 0.999 | locus YOR001W, strain rrp6, stronger effect = lower value 0.979 | locus YOR061W, strain CKA2, stronger effect = lower value 0.997 | locus YOR069W, strain VPS5, stronger effect = lower value 0.991 | locus YOR070C, strain gyp1, stronger effect = lower value 0.986 | locus YOR080W, strain dia2, stronger effect = lower value 0.997 | locus YOR083W, strain WHI5, stronger effect = lower value 1 | locus YOR106W, strain vam3, stronger effect = lower value 0.983 | locus YOR136W, strain idh2, stronger effect = lower value 0.996 | locus YOR144C, strain elg1, stronger effect = lower value 1 | locus YOR184W, strain ser1, stronger effect = lower value 1 | locus YOR231W, strain MKK1, stronger effect = lower value 0.987 | locus YOR265W, strain rbl2, stronger effect = lower value 0.989 | locus YOR270C, strain vph1, stronger effect = lower value 0.858 | locus YOR290C, strain snf2, stronger effect = lower value 0.994 | locus YOR316C, strain cot1, stronger effect = lower value 0.999 | locus YPL051W, strain arl3, stronger effect = lower value 1 | locus YPL055C, strain LGE1, stronger effect = lower value 1.02 | locus YPL078C, strain atp4, stronger effect = lower value 1.01 | locus YPL106C, strain sse1, stronger effect = lower value 1.05 | locus YPL240C, strain hsp82, stronger effect = lower value 0.994 | locus YPL256C, strain CLN2, stronger effect = lower value 0.989 | locus YPR119W, strain clb2, stronger effect = lower value 1.01 | locus YPR141C, strain kar3, stronger effect = lower value 0.996 | locus YPR163C, strain tif3, stronger effect = lower value 1 | locus YPR167C, strain met16, stronger effect = lower value 1 | strain wtn01, stronger effect = lower value 1
